KB-3-1 cytotox = KB-3-1 parental cell cytotoxicity | 1.4% of 400,000 active | KB-3-1 viability, CellTiter-Glo ATP luminescence, 72 h | AID 1347075 | Potency, µM (titrated, usually from 46.1 µM), actives largely listed as cytotoxic; further: nearly all actives have a fitted effect of over 60% in size
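Cells are dispensed, compounds pinned in, plates held at 37 °C for 72 h, then CellTiter-Glo is added and luminescence read after 10 minutes. Cell line: parental KB-3-1 in phenol-red-free DMEM, 10% FBS.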
HT1080NT lethal = kills 2HG-producing HT-1080-NT fibrosarcoma cells. HT-1080-NT fibrosarcoma viability, CellTiter-Glo ATP luminescence, 48 h. Potency, µM (highest dose often 46.1 µM), usual class: cytotoxic. 1.6% of 360,000 active;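 further: NT is the 2HG producing partner of a matched IDH1 knockdown line; nearly all actives have a fitted effect of over 55% in size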
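Luminescent CellTiter-Glo readout after 48 hours of compound exposure at 37 degrees C defined viability of HT-1080-NT cells. Activity was normalized to DMSO wells and cell-free media wells; concentration-response curves were fitted and assigned curve classes.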
HT1080 IDH1KD tx = HT-1080 IDH1 knockdown cell toxicity (counter line) | HT-1080 IDH1 knockdown viability, ATP luminescence, 48 h | Potency, µM (titrated, usually from 46.1 µM), most hits filed as cytotoxic | 2% of 360,000 active
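HT-1080-IDH1KD cells (IDH1 knocked down), 750/well in RPMI with 5% FBS, treated with compound 48 h at 37 degrees C. Viability by CellTiter-Glo luminescence, normalised to DMSO and no-cell wells; concentration-response curves classed.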
KB-V1 cytotox = kills drug-selected multidrug resistant KB-V1 cells | KB-V1 MDR cells viability, CellTiter-Glo, 72 h | 3.4% of 400,000 active | Potency, µM (series often up to 46.1 µM), hits mostly cytotoxic; further: nearly all actives have a fitted effect of over 60% in size
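Following 72 h at 37 degrees C with compound, KB-V1 cell viability was read by CellTiter-Glo luminescence, medium being phenol-red-free DMEM plus 10% FBS; concentration-response parameters came from normalized, curve-fitted qHTS data.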
Large screens that a line does not name were inactive. The list is not random: actives were taken first. Their share in the collection is about 5.7%. The call rests on the fitted dose curve; in most records, active means well fitted curve in the direction sought with a large enough effect; inconclusive means small, poorly fitted or top-dose-only effect, or another doubt; inactive means no such curve, though single readings can be large; an effect the other way counts as inactive or inconclusive.

O=C(NCc1ccc(Cl)cc1)NC1COc2ccccc2C1 (configuration not stated)	none (no result: HT1080NT lethal, HT1080 IDH1KD tx)
N/C(CCS(=O)(=O)c1ccc(Cl)cc1)=N\OC(=O)c1ccccc1C(F)(F)F	KB-3-1 cytotox inconclusive, HT1080NT lethal inconclusive, HT1080 IDH1KD tx 21µM, KB-V1 cytotox inconclusive
Cc1ccnc(NC(=O)c2ccccc2NC(=O)C(C)(C)C)c1	KB-3-1 cytotox inconclusive, HT1080NT lethal inconclusive, HT1080 IDH1KD tx inconclusive, KB-V1 cytotox 10µM
CC1=NN(C(=O)c2ccc(Cn3nc(C)c(Br)c3C)cc2)C(O)(C(F)(F)F)C1 (configuration not stated)	none
O=C(N/N=C/c1ccc(Cl)c([N+](=O)[O-])c1)c1cc(-c2ccc3c4c(cccc24)CC3)n[nH]1	KB-3-1 cytotox inconclusive, HT1080NT lethal 5.2µM, HT1080 IDH1KD tx 8.2µM, KB-V1 cytotox inconclusive
Cc1cc(C)cc(NS(=O)(=O)c2ccc(NC(=S)NC(=O)c3cccs3)cc2)c1	KB-3-1 cytotox 23µM, HT1080NT lethal inconclusive, HT1080 IDH1KD tx inconclusive, KB-V1 cytotox 2.9µM
COC(=O)C1[C@H]2SC(C)(C)C(C(=O)OC)N2C(=O)N1Cc1ccccc1 (some centres not stated)	none (no result: HT1080NT lethal, HT1080 IDH1KD tx)
CC(C)(C)Sc1ccc(/C=N/O)cc1[N+](=O)[O-]	KB-V1 cytotox 23.1µM
CCOC(=O)c1cc(-c2ccc(F)cc2)n(CCC(=O)NCCc2ccc(C)cc2)c1C	none (no result: HT1080NT lethal, HT1080 IDH1KD tx)
O=C1CSC2(C(=O)N(Cc3ccccc3)c3ccccc32)N1c1ccc(Cl)cc1 (configuration not stated)	KB-3-1 cytotox inconclusive (no result: HT1080NT lethal, HT1080 IDH1KD tx)
COc1cc(/C=C2\SC(N3CCc4ccccc4C3)=NC2=O)cc(OC)c1OC	KB-3-1 cytotox inconclusive, KB-V1 cytotox 2.31µM
CC(=O)N1CCN(CC(=O)Nc2ccccc2Sc2ccc(Cl)cc2)CC1	KB-3-1 cytotox inconclusive, KB-V1 cytotox 5.8µM
Cc1ccc[n+](C(C)C(=O)c2ccc(Cl)cc2)c1 (configuration not stated)	none
COc1ccc(C(=O)NCCc2csc(-c3ccc(Cl)cc3)n2)c(OC)c1	none (no result: HT1080NT lethal, HT1080 IDH1KD tx)
CC(C)c1ccc(CC(=O)N2CCC2(C)C(=O)Nc2cnc3ccccc3c2)cc1 (configuration not stated)	HT1080NT lethal inconclusive, HT1080 IDH1KD tx inconclusive
COc1cc(C(=O)Nc2ccccc2C2COC(=O)C2=N)cc(OC)c1OC (configuration not stated)	KB-V1 cytotox 12µM
CC(NCc1ccc2c(c1)OCO2)C(=O)N1CCc2ccccc21 (configuration not stated)	KB-V1 cytotox 5.2µM
CC(/C=N/NC(=S)Nc1cccc(S(=O)(=O)N(C)C)c1)c1ccccc1 (configuration not stated)	KB-V1 cytotox 21µM
Cc1cc(NS(=O)(=O)c2ccc3c(c2)CCC(=O)N3)ccc1F	none (no result: HT1080NT lethal, HT1080 IDH1KD tx)
COc1ccc2[nH]c(CCc3nc4c(OC)c(OC)ccc4[nH]3)nc2c1OC	none (no result: HT1080NT lethal, HT1080 IDH1KD tx)
Cc1ccc(NS(=O)(=O)c2ccc3c(c2)c(=O)n(C)c(=O)n3C)cc1F	KB-3-1 cytotox 18µM, HT1080NT lethal 16µM, HT1080 IDH1KD tx inconclusive, KB-V1 cytotox inconclusive
COc1ccc(/C=N/NC(=O)CCC(=O)Nc2ccccc2)cc1OC	none
COc1ccc(-c2cc(C(F)(F)F)nc(N3CCN(C)CC3)n2)cc1	KB-3-1 cytotox inconclusive, HT1080NT lethal inconclusive, HT1080 IDH1KD tx inconclusive, KB-V1 cytotox 12µM
O=C(c1ccccc1)C(CCC(CN1CCOCC1)C(=O)c1ccccc1)CN1CCOCC1 (configuration not stated)	KB-3-1 cytotox 5.8µM, HT1080NT lethal 10.3µM, HT1080 IDH1KD tx 8.2µM, KB-V1 cytotox 5.8µM
O=C(CN1CCN(Cc2ccccc2Cl)C1=O)NCc1ccccn1	none
c1ccc2nccnc2c1	KB-3-1 cytotox 4.6µM, KB-V1 cytotox inconclusive (no result: HT1080NT lethal, HT1080 IDH1KD tx)
CC(=O)OCC(=O)C1CCC2C3CC=C4CC(O)CCC4(C)C3CCC12C (configuration not stated)	KB-V1 cytotox 14.6µM
O=C(C[n+]1ccccc1)c1ccc(O)c(O)c1	none (no result: HT1080NT lethal, HT1080 IDH1KD tx)
Cc1cccc(N2C(=O)CCSC23C(=O)N(Cc2ccc(F)cc2)c2ccccc23)c1 (configuration not stated)	none (no result: HT1080NT lethal, HT1080 IDH1KD tx)
CCc1nc2ccc(C(=O)NCC3CCCCC3)cn2c1N(CCC(C)C)CCN(C)C	HT1080NT lethal 18µM, HT1080 IDH1KD tx 16µM
Cc1nn(C)c(C)c1S(=O)(=O)N(CC(=O)NCCCOC(C)C)c1ccc(C(C)C)cc1	KB-V1 cytotox 4.61µM
O=c1ccsn1Cc1ccccc1	HT1080NT lethal inconclusive, HT1080 IDH1KD tx 23.1µM
Cc1onc(-c2ccccc2Cl)c1C(=O)Nc1cccc(-c2cn3cccnc3n2)c1	KB-V1 cytotox 16µM
COc1ccc(-c2nn(-c3ccc(C)c(Cl)c3)c3c2cnc2cc(OC)c(OC)cc23)cc1	none (no result: HT1080NT lethal, HT1080 IDH1KD tx)
O=C1C=C(N(CCO)Cc2ccccc2)c2ccccc2C1=O	KB-3-1 cytotox inconclusive, HT1080NT lethal 8.2µM, HT1080 IDH1KD tx 15µM, KB-V1 cytotox 18µM
COc1ccc(Cn2c(=O)cc(N)n(-c3ccccc3C)c2=O)cc1	KB-3-1 cytotox inconclusive, HT1080NT lethal 21µM, HT1080 IDH1KD tx 16µM
CCC(=O)Nc1ccc(/C=C(\C(C)=O)C(=O)c2ccccc2)cc1	KB-3-1 cytotox inconclusive, HT1080NT lethal 18.4µM, HT1080 IDH1KD tx 16.4µM
CN1/C(=C\C(=S)NC(=O)c2ccc([N+](=O)[O-])cc2)C(C)(C)c2ccccc21	none
O=C(Nc1cccc(NC(=O)c2cccs2)c1)c1ccc2c(c1)OCO2	KB-V1 cytotox inconclusive
O=C(Nc1ccccc1Cl)C1CCN(c2nc3ccccc3nc2C(F)(F)F)CC1	none (no result: HT1080NT lethal, HT1080 IDH1KD tx)
CN(C)S(=O)(=O)c1cccc(NC(=S)Nc2ccc(Cl)cc2Cl)c1	KB-V1 cytotox inconclusive
Cc1ccc(C)c(NS(=O)(=O)c2cc(C(=O)Nc3ccccc3-c3ccccc3)ccc2C)c1	KB-3-1 cytotox inconclusive, HT1080NT lethal inconclusive, HT1080 IDH1KD tx inconclusive, KB-V1 cytotox 4.6µM
Cc1ccc(-n2nc3c(N4CCC(C(=O)NCc5ccccc5Cl)CC4)nnc(C)c3c2C)cc1	none (no result: HT1080NT lethal, HT1080 IDH1KD tx)
Cc1cc(C)c(S(=O)(=O)Nc2ccccc2-c2ccccc2)c(C)c1	KB-3-1 cytotox inconclusive, KB-V1 cytotox 18.4µM
Cc1ccc(CC(=O)N(C)CC(=O)Nc2ccc(N3CCOCC3)cc2)cc1C	none
CS(=O)(=O)N(CC(=O)NCCSC1CCCCC1)c1ccccc1	KB-V1 cytotox inconclusive
Cc1c2ccncc2cc2c1[nH]c1ccccc12	KB-3-1 cytotox inconclusive, HT1080NT lethal 18.4µM, HT1080 IDH1KD tx 13µM, KB-V1 cytotox inconclusive
COc1cc(C2CC(=O)Nc3c2c(C)nn3-c2nncc(-c3ccccc3)n2)cc(OC)c1OC (configuration not stated)	none (no result: HT1080NT lethal, HT1080 IDH1KD tx)
Cc1ccc(C(=O)Nc2cccc([N+](=O)[O-])c2)cc1S(=O)(=O)Nc1ccc(C(=O)O)cc1	none
CCN(CC)S(=O)(=O)c1cccc(-c2nnc(SCCOc3ccccc3)o2)c1	KB-3-1 cytotox inconclusive, HT1080NT lethal inconclusive, KB-V1 cytotox 16µM
CC1=C(C(N)=O)C(c2cccc(C)c2)n2nc(-c3cccc(C)c3)nc2N1 (configuration not stated)	none (no result: HT1080NT lethal, HT1080 IDH1KD tx)
O=C(CN1CCC(n2nnc3cc(F)ccc32)CC1)NC1CC1	KB-V1 cytotox inconclusive
CCCCN1CC(O)=C(c2nc3ccccc3[nH]2)C1=N	none
O=C1CC(N(CCc2ccccc2)C(=S)Nc2ccccc2)C(=O)N1c1ccc(F)cc1 (configuration not stated)	KB-3-1 cytotox inconclusive, HT1080NT lethal inconclusive, HT1080 IDH1KD tx inconclusive
COc1ccc(NC(=O)Cn2nc(C)c3c(C)n(-c4ccccc4)nc3c2=O)cc1OC	KB-V1 cytotox inconclusive (no result: HT1080NT lethal, HT1080 IDH1KD tx)
Cc1cccc(/C=N/Nc2cc(N3CCOCC3)nc(N3CCOCC3)n2)c1	KB-3-1 cytotox inconclusive, HT1080NT lethal inconclusive, HT1080 IDH1KD tx inconclusive, KB-V1 cytotox 15µM
